# Screens (PubChem BioAssay)
# NS1 function inh: blocks influenza NS1 protein function; Potency, µM (highest dose often 46.1 µM); 270,000 tested, 0.4% active; note: actives are rising curves; nearly all actives have a fitted effect of over 50% in size
#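 OD600 was taken as the measure of yeast growth restored by compound in an NS1-expressing S. cerevisiae strain. Cells had been washed out of glucose medium and diluted 1:100 into galactose -URA medium, pH 6.0.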
# SARS PLpro yeast: blocks SARS-CoV papain-like protease in a yeast assay; S. cerevisiae expressing SARS-CoV PLpro, growth rescue; Potency, µM (series often up to 32.9 µM), actives largely listed as activators; 330,000 tested, 0.19% active; AID 485353; note: nearly all actives have a fitted effect of over 55% in size
# Pf growth 48h: P. falciparum growth inhibition at 48 hours (one generation). Potency, µM (doses to about 28.7 µM), usual class: inhibitors. 310,000 tested, 5.9% active. P. falciparum luciferase growth in erythrocytes, 48 h; active = well fitted inhibition curve with a large enough effect; inconclusive = small, poorly fitted or top-dose-only effect, or another doubt; inactive = no such curve, though single readings can be large or run the other way
#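 Read-out is firefly luciferase luminescence from an integrated reporter in P. falciparum, so falling signal marks reduced parasite growth. Infected erythrocytes were at 2% hematocrit and 0.1% parasitemia (final) in Albumax-supplemented RPMI 1640.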
# Pf growth 96h: inhibits malaria parasite growth, 96 h | P. falciparum luciferase reporter growth, 96 h | Potency, µM (titrated, usually from 28.7 µM), usual class: inhibitors | 320,000 tested, 6.9% active | AID 504834; active = well fitted inhibition curve with a large enough effect; inconclusive = small, poorly fitted or top-dose-only effect, or another doubt; inactive = no such curve, though single readings can be large or run the other way
#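 Two parasite generations (96 h, 37 C, 5% CO2) of compound exposure in infected erythrocytes (0.05% parasitemia, 2% hematocrit). Luciferase-reporter P. falciparum; decreased luminescence indicates inhibited growth, aimed at apicoplast-acting delayed death.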
# CHX counter: counter-screen hit for Shiga toxin inhibitors, cycloheximide; cell reporter, cycloheximide protein synthesis inhibition counterscreen; max response, %; 300,000 tested, 12% active; AID 2314; in the data active = max response mostly above about 13%, no sharp cut-off; inactive = mostly below about 14%; note: read at 38.3 µM for the half of the compounds with a filed dose
# Shiga toxin inh: inhibitors of Shiga toxin in Vero cells | 290,000 tested, 9.2% active | inhibition, % at 38.7 µM | Vero cells, Shiga toxin protein synthesis inhibition reporter | AID 2315; in the data active = inhibition mostly above about 28%, no sharp cut-off; inactive = mostly below about 43%
# A number is an active result; i = inactive; ? = inconclusive; nt = no result shown; [ ] = remark or other dose. Compounds with a hit are over-represented: about 21% of the library has one in this group of screens. Unless noted, calls come from the whole dose curve.
SMILES,NS1 function inh,SARS PLpro yeast,Pf growth 48h,Pf growth 96h,CHX counter,Shiga toxin inh
O=[N+]([O-])c1cc(S(=O)(=O)NCCN2CCOCC2)ccc1Sc1nnnn1-c1ccccc1,i,i,13µM,?,16,i
O=C(CSc1cccc(C(F)(F)F)c1)Nc1ccc(Cl)cc1Cl,i,i,i,i,i,i
CCCCNC(=O)CSc1nnc(-c2c[nH]c3ccccc23)n1CC1CCCO1 (centres undefined),i,i,?,nt,i,i
NCCSC1CC(=O)N(c2ccc(Cl)c(Cl)c2)C1=O (centres undefined),i,i,i,?,16,i
CCN1CCN(Cc2ccc(NC(=O)c3cc(NC(=O)c4cncc(-c5cccs5)c4)cc(OC)c3)cc2C(F)(F)F)CC1,i,i,?,?,i,i
COc1ccc(-c2nnc(SCC(=O)c3cc(C)n(Cc4cccs4)c3C)o2)cc1,i,i,i,nt,i,i
Clc1ccc(/C=N/Nc2nnc(Cl)c3ccccc23)cc1,i,i,i,i,18.1,55.0
Cc1onc(-c2ccccc2)c1C(=O)N1CCN(S(=O)(=O)c2ccc(Cl)cc2)CC1,i,i,i,i,i,i
CC(=O)c1ccc(NC(=O)CSc2nnc(C3CC3)n2C2CC2)cc1,nt,i,nt,nt,nt,nt
Cc1ccccc1C(=O)NCC(=O)N1CCN(c2ccccn2)CC1,nt,i,nt,nt,nt,nt
CCn1c(-c2ccccn2)nc2cc(S(=O)(=O)N(C)C)ccc21,i,i,i,i,17,i
CCN(CC)C(=O)COc1coc(CN2CCN(c3ccc(F)cc3)CC2)cc1=O,i,i,i,?,i,i
CC1(C)Cc2c(c(N3CCCC3)nc3sc4c(N5CCNCC5)ncnc4c23)CO1,i,i,?,?,i,i
c1ccc(OCCSc2nc3ccccc3o2)cc1,i,i,i,?,22,99
COc1ccc(Nc2ncc(C(=O)N3CCN(Cc4ccccc4)CC3)c3ccccc23)cc1,i,i,?,?,i,i
O=C(N/N=C/c1cccc(OC(=O)N2CCOCC2)c1)c1cccs1,i,i,i,i,26.7,i
O=C(NCc1ccco1)c1cnn2c(C(F)(F)F)cc(-c3cccs3)nc12,i,i,?,9.3µM,i,i
c1ccc(N2CCN(c3nc4ccccc4[nH]3)CC2)nc1,nt,i,i,i,22,49
COc1ccc(OC)c(-c2cc(C(=O)NCCN3CCOCC3)no2)c1,i,i,i,?,i,i
O=C1NC(=O)/C(=C\c2ccc(N3CCOCC3)o2)N1,nt,i,7.38µM,?,i,i
CC(C)CNS(=O)(=O)c1ccc(S(=O)(=O)N2CCC(N3CCCCC3)CC2)cc1,i,i,i,i,i,i
C#CCOCCOCCOCCNc1nc(N2CCN(C(=O)[C@H]([C@@H](C)CC)n3cc([C@@H](N)Cc4ccc(O)cc4)nn3)CC2)nc(N2CCN(C(=O)[C@H](Cc3ccc(O)cc3)n3cc([C@@H](N)CC(C)C)nn3)CC2)n1,i,i,4.7µM,?,i,i
COc1ccc(C(=O)CC(=O)c2ccc(OC)cc2)cc1,i,i,i,i,26,i
Cc1cc(C)c([C@@H]2C[C@H]3CN(C4CCCC4)C(=O)[C@]34CCCN24)c(-n2cccn2)c1,i,i,?,?,i,i
CCOC(=O)c1sc(NC(=O)CSc2nccn2C)nc1C,i,i,i,i,35,112
SMILES,NS1 function inh,SARS PLpro yeast,Pf growth 48h,Pf growth 96h,CHX counter,Shiga toxin inh
C=C(C)C(=O)Nc1cccc(C2=NOC3(C2)C[C@@H](C(N)=O)N(C(=O)CC(c2ccccc2)c2ccccc2)C3)c1 (some centres undefined),i,i,?,?,i,i
COc1ccc(-c2nnc(SCC3CCCO3)n2C)cc1 (centres undefined),nt,i,i,i,37.8,i
CNC(=O)COC(=O)C1CCN(S(=O)(=O)c2ccc3c(c2)OCCO3)CC1,nt,i,i,i,nt,nt
COc1ccc(-c2csc(N)n2)cc1F,nt,i,i,i,39.1,64.3
COc1ccc2cc(C3(C)NC(=O)N(CC(=O)N4CCCCC4)C3=O)ccc2c1 (centres undefined),nt,i,nt,nt,nt,nt
NC(=O)c1c(NC(=O)c2ccc(N3C(=O)CCC3=O)cc2)sc2c1CCCC2,nt,i,i,?,nt,nt
O=C(Nc1ccccc1)N1CCC(c2ccccc2)C1 (centres undefined),i,i,i,i,39.5,82.6
CC(C)(C)c1ccc(OCc2ccc(C(=O)N3CCOCC3)o2)cc1,i,i,?,i,53.6,114.9
COC(=O)[C@@]12CCCCN1[C@H](c1ccc(-c3ccc(C(C)=O)cc3)cc1)[C@H]1C(=O)N(C)C(=O)[C@H]12,nt,i,?,i,nt,nt
Cc1ccc(Nc2nc(N)c3ccccc3n2)cc1Cl,i,i,?,i,43.0,nt
NC(=O)c1cc(-c2csc(NCCc3ccccc3)n2)ccc1O,i,i,i,?,i,i
